Here are results for 97 molecules from PubChem BioAssay AID431 (Sanford-Burnham Center for Chemical Genomics, 2006).

In all, about 63,000 compounds went through this assay and about 1,100 (1.7%) were called active.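 Rule for the calls: active = compounds whose percent cytotoxicity in the single-dose primary screen, scaled between solvent and toxic-drug controls, exceeds 50; inactive = the rest.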 This excerpt belongs to a sample that is enriched for actives. Entries with a potency or affinity are not part of this list.

The nature of the assay: cytotoxicity in KRAS-transformed pancreatic duct cells, primary screen, cell-based, fluorescence, HTS (AID 431).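 Note: 0% = DMSO solvent wells and 100% = doxorubicin-treated wells.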 Particulars: HPDE-C7K KRASV12 cells, Alamar Blue viability, 48 h; at 10 µM; hits give high values.
Take `O=C(CSc1nnc(Cc2ccccc2)o1)Nc1ccc(Br)cn1`: the cytotoxicity was -11.2% (inactive).

As to `Cc1ccc(Nc2nc(N)nc(CN3CCN(c4ccccc4)CC3)n2)cc1Cl`, the cytotoxicity was 54.7% (active).

Turning to `Cc1ccc2c(c1)C(c1ccccc1)N(C(=O)c1ccc(Br)o1)CC(=O)N2` (configuration not stated), the cytotoxicity is -13.7% (inactive).

In the case of `CC(C)Cn1c(N)c(C(=O)NCc2cccs2)c2nc3ccccc3nc21`, the cytotoxicity was 92.2% (active).

For `O=C(c1cccs1)N1CCOCC1`, the cytotoxicity was -26.6% (inactive).

`Cc1ccc(C(=O)Nc2nc3ccccc3n2CCN2CCCC2)cc1`: the cytotoxicity is -3.5% (inactive).

Turning to `c1ccc(C(CN2CCOCC2)c2ccccc2)cc1`, the cytotoxicity is -15.2% (inactive).

For the molecule `CC(C)(C)OC(=O)N[C@@H](Cc1ccccc1)c1nnc(S(=O)(=O)Cc2cccc(F)c2)o1`, the cytotoxicity is -21.9% (inactive).

Regarding `CCOC(=O)C(NC(=O)c1ccccc1)=C1CCCCC1`, the cytotoxicity is -19.2% (inactive).

`Nc1nnnn1/N=C/c1cccc(Oc2ccccc2)c1`: the cytotoxicity was -6.8% (inactive).

With `N#CC1=C2SCC(O)(c3ccccc3)N2C(=O)CC1c1ccccc1` (configuration not stated), the cytotoxicity was 65.7% (active).

With `O=C(NCCCN1CCCCCC1)c1ccc2c(c1)NC(=O)C(N1CCOCC1)S2` (configuration not stated), the cytotoxicity was -17.2% (inactive).

Consider `CCOC(=O)N1CCN(C(=O)c2cn(C)c(=O)c3c2c2ccccc2n3C)CC1`, for which the cytotoxicity is 4.1% (inactive).

On to `CCCc1cc(=O)[nH]c(SCC(=O)Nc2ccc(OC(F)F)cc2)n1`, for which the cytotoxicity was -7.3% (inactive).

As for `CCCn1c(SCC(=O)NCC2CCCO2)nc2c1c(=O)n(C)c(=O)n2C` (configuration not stated), the cytotoxicity is 2.7% (inactive).

Take `O=C1CCCc2sc3c(c2N1)CCCCC3`: the cytotoxicity was 6.3% (inactive).

In the case of `Cc1ccc(SCc2cc(=O)[nH]c(N3CCN(Cc4ccc5c(c4)OCO5)CC3)n2)cc1`, the cytotoxicity is 0.2% (inactive).

In the case of `COc1ccc(CNC(=O)c2cc(-n3cnnc3)ccc2Cl)cc1`, the cytotoxicity is -0.7% (inactive).

Take `CCOc1ccccc1N1CC(O)=C(c2nc3ccccc3s2)C1=N`: the cytotoxicity was 64.8% (active).

On to `Cc1ccccc1-c1nn2c(-c3ccccc3)nnc2s1`, for which the cytotoxicity is 11.2% (inactive).

Consider `O=C(Nc1cccnc1N1CCOCC1)c1ccco1`, for which the cytotoxicity was -0.2% (inactive).

As for `O=S(=O)(Nc1ccc2c(c1)nc1n2CCN(Cc2ccccc2)C1)c1ccccc1`, the cytotoxicity was 0.8% (inactive).

For `O=C(NCc1cccs1)c1noc2c1CCCC2`, the cytotoxicity is 5.2% (inactive).

On to `COc1ccc(S(=O)(=O)n2nc(-c3cc(OC)c(OC)c(OC)c3)cc2N)cc1OC`, for which the cytotoxicity was 5.2% (inactive).

In the case of `CCNc1ccc2c(Cl)cc(=O)oc2c1`, the cytotoxicity was 6.3% (inactive).

Take `COc1ccc(C(O)C(CN2CCOCC2)c2ccccc2)cc1F` (configuration not stated): the cytotoxicity was -8.6% (inactive).

With `Cc1ccc(OCc2nc(-c3ccccn3)no2)c(Br)c1`, the cytotoxicity is 26.3% (inactive).

With `Cc1cc(NC(=O)COc2ccc(N(C)S(=O)(=O)c3ccccc3)cc2)no1`, the cytotoxicity was -0.8% (inactive).

`N#Cc1nc(-c2cccs2)oc1NCCc1ccccc1`: the cytotoxicity is 50.3% (active).

`COCC(=O)Nc1sc2c(c1C(=O)OC)CCCC2`: the cytotoxicity was -0.8% (inactive).

As for `COc1ccc2nc(NCc3ccccc3)[nH]c2c1`, the cytotoxicity is 39.9% (inactive).

For `COc1ccc(OC)c(NC(=O)CSc2nnc(Cn3c(=O)sc4ccccc43)n2C)c1`, the cytotoxicity is 4.6% (inactive).

In the case of `CCSc1nnc(NC(=O)C(Cc2ccccc2)n2cccc2)s1` (configuration not stated), the cytotoxicity was -0.8% (inactive).

Take `O=C(O)c1cccc(Nc2nc(N3CCOCC3)nc(N3CCOCC3)n2)c1`: the cytotoxicity was 1.7% (inactive).

`CSC1=NCCN1C(=O)Cc1ccc(Cl)cc1`: the cytotoxicity was 3.5% (inactive).

For the molecule `Cc1ccccc1NS(=O)(=O)c1ccc2[nH]cc(C(=O)NCCCN3CCOCC3)c(=O)c2c1`, the cytotoxicity is 3.9% (inactive).

For `C=CCOc1ccc(/C(O)=C2\C(=O)C(=O)N(CCOC)C2c2cccnc2)cc1` (configuration not stated), the cytotoxicity is -14% (inactive).

In the case of `O=C(NCC12CC3CC(CC(C3)C1)C2)c1nc2ncccn2n1`, the cytotoxicity is 7.1% (inactive).

With `N#CC1=C(N)NC(SCC(=O)O)=C(C#N)C12CCCC2`, the cytotoxicity was -1.2% (inactive).

Regarding `O=C1N=c2ccccc2=C1c1sc(=S)n(CC2CCCO2)c1O` (configuration not stated), the cytotoxicity was 20.6% (inactive).

Consider `N#Cc1c(NC(=O)CN2CCOCC2)oc(-c2ccccc2)c1-c1ccccc1`, for which the cytotoxicity was 10.6% (inactive).

With `COc1ccc(C2=CC(c3ccc(OC)c(OC)c3)n3nnnc3N2)c(OC)c1` (configuration not stated), the cytotoxicity is 4% (inactive).

As for `CCCNC(=O)c1[nH]c(C)c(C(C)=O)c1C`, the cytotoxicity is 7.9% (inactive).

Regarding `O=S(=O)(Nc1ccc2c(c1)nc1n2CCN(Cc2ccccc2)C1)c1ccc(Cl)cc1`, the cytotoxicity was 51.1% (active).

As for `CC(C)C[C@H](N)c1nnc(S(=O)(=O)Cc2cccc(F)c2)o1`, the cytotoxicity was -7.4% (inactive).

As to `O=C(O)c1cc(S(=O)(=O)N2CCCCCC2)ccc1Cl`, the cytotoxicity is -3.9% (inactive).

For `CC(=O)Nc1cccc(NC(=O)CSc2ncc(-c3ccc(Cl)cc3)n2Cc2ccco2)c1`, the cytotoxicity was 83.5% (active).

With `Fc1ccc(Br)cc1C1C=C(c2cccnc2)Nc2ncnn21` (configuration not stated), the cytotoxicity was 10.9% (inactive).

In the case of `Cc1ccc(-c2n[nH]c(=O)c3ccccc23)cc1N`, the cytotoxicity was 1.4% (inactive).

On to `N#Cc1ccc(-c2ccco2)nc1SCC(=O)c1ccc(Cl)cc1`, for which the cytotoxicity was 19.1% (inactive).

In the case of `CCN(CC)c1ccc(NC(=O)c2c(OC)cccc2OC)c(C)c1`, the cytotoxicity was -0.6% (inactive).

On to `COc1ccc(OCC(=O)Nc2ccccc2C(=O)N2CCCC2)cc1`, for which the cytotoxicity was -0.2% (inactive).

For the molecule `CCCCc1ccc(NC(=O)COCC)cc1`, the cytotoxicity was -2.8% (inactive).

Turning to `CCSC(SCC)[C@H](O)[C@@H](O)[C@H](O)[C@H](O)CO`, the cytotoxicity was -20.9% (inactive).

With `COc1ccc(C(=O)CSc2nnc(-c3ccccc3)o2)cc1`, the cytotoxicity is -6.4% (inactive).

For the molecule `CC(=O)c1cccc(NC(=O)CC2SC(N3CCCCC3)=NC2=O)c1` (configuration not stated), the cytotoxicity was -7.4% (inactive).

`CCOC(=O)c1cccc(NC(=O)CSc2nc3ccccc3c(=O)n2CC)c1`: the cytotoxicity was -11.5% (inactive).

Turning to `COC(=O)Cc1cc(=O)n(-c2ccccc2)[nH]1`, the cytotoxicity is -4.1% (inactive).

As for `CC(C)Cc1nc(N2CCOCC2)c(C#N)c2c1CCC2`, the cytotoxicity is 64.8% (active).

Consider `Cc1nnc2n(Cc3ccccc3)c(=O)c3c4c(sc3n12)CN(Cc1ccccc1)CC4`, for which the cytotoxicity is 1.6% (inactive).

Regarding `CC(=O)Nc1ccc(NC2=CC(=O)CC(C)(C)C2)cc1`, the cytotoxicity was -3% (inactive).

Regarding `COC(=O)CCC(=O)Nc1sc2c(c1C#N)CCCC2`, the cytotoxicity was -6.7% (inactive).

As to `COc1cccc2c1C(=O)c1c(O)c3c(c(O)c1C2=O)C[C@@](O)(C(=O)CO)C[C@@H]3O[C@H]1C[C@H](N)[C@H](O)[C@H](C)O1`, the cytotoxicity is 98.7% (active).

As to `CCOc1ccc(NC(=O)Nc2ccc3nccnc3c2)cc1`, the cytotoxicity is 8.3% (inactive).

`Cc1nc(N2CCc3ccccc3C2)[nH]c(=O)c1CCC(C)C`: the cytotoxicity is 8.4% (inactive).

As for `O=C(NC1CCCCC1)N1CCCCCCC1`, the cytotoxicity was -4.9% (inactive).

For `Cc1ccccc1S(=O)(=O)Cc1ccc(C(=O)N2CCN(c3cccc(C)c3C)CC2)o1`, the cytotoxicity was 73.9% (active).

As to `CC(C)Cc1nc(N2CCN(C(=O)c3ccco3)CC2)c(C#N)c2c1CCC2`, the cytotoxicity is 63.2% (active).

As for `O=C(c1ccc(F)cc1)c1ccc(N2CCCC2)cc1`, the cytotoxicity is -11% (inactive).

For `Cc1nc(-c2c(-c3ccc(O)cc3O)noc2C(F)(F)F)cs1`, the cytotoxicity was 1.3% (inactive).

In the case of `CCc1c(C)nc(Nc2nc(C)c3cc(OC)ccc3n2)[nH]c1=O`, the cytotoxicity is 49.1% (inactive).

Turning to `CCC(=O)N/C=C/n1cnc2cc(C(F)(F)F)ccc21`, the cytotoxicity is 15.3% (inactive).

Turning to `COc1cc2c(cc1NC(=O)CCCN1C(=O)CCC1=O)oc1ccccc12`, the cytotoxicity was 15.2% (inactive).

For `O=C(Cc1cccs1)Nc1ccc(C(=O)O)cc1`, the cytotoxicity is -2.8% (inactive).

For `CC(C)CSc1nc2c(c(=O)[nH]c(=O)n2C)n1CC(O)COc1cccc2ccccc12` (configuration not stated), the cytotoxicity was 63.6% (active).

As for `N#Cc1c2n(cnc1=O)CCCCC2`, the cytotoxicity was 0% (inactive).

For the molecule `COc1ccc(-n2nnnc2SCC(=O)NCCc2ccc(OC)c(OC)c2)cc1`, the cytotoxicity is -3.9% (inactive).

For the molecule `COc1ccc(-c2cc(C(F)F)n3ncc(C(=O)NCCCN4CCCC4=O)c3n2)cc1`, the cytotoxicity is -8.7% (inactive).

As for `c1ccc(-c2nnc(N3CCN(c4ccccn4)CC3)c3ccccc23)cc1`, the cytotoxicity is -2.1% (inactive).

Consider `COc1ccc(-c2nc(C#N)c(NCCCN3CCOCC3)o2)cc1`, for which the cytotoxicity was 0.5% (inactive).

On to `COc1ccc(-c2nc(N)nc(C)c2Oc2ccccc2Br)c(O)c1`, for which the cytotoxicity was 92.6% (active).

`CCOc1cc(N2CCOCC2)c(OCC)cc1NC1=NCCCCC1`: the cytotoxicity is -3.3% (inactive).

`C=CCn1c(SCC(=O)NC(=O)NCc2ccco2)nc2sc(CC)cc2c1=O`: the cytotoxicity is 63.4% (active).

`CCC(Sc1nc2cc3c(cc2c(=O)n1Cc1ccco1)OCO3)C(=O)Nc1ccccc1OC` (configuration not stated): the cytotoxicity is -11.9% (inactive).

`Cc1cc(C)nc(N2CCC(C(=O)NC3CCCCCC3)CC2)n1`: the cytotoxicity was -1.8% (inactive).

With `O=C(NCc1cccc(F)c1)c1noc2c1CCCC2`, the cytotoxicity was -1.2% (inactive).

Regarding `COc1ccc(NC2=NC3(CCCCC3)N=C(N)N2)cc1`, the cytotoxicity was 10.1% (inactive).

`N=c1n(CCN2CCCCC2)c2ccccc2n1CC(O)COc1ccccc1` (configuration not stated): the cytotoxicity was 16% (inactive).

Regarding `CCCNC(=O)c1ccccc1NS(=O)(=O)c1ccc2c(c1)OCCO2`, the cytotoxicity was 28.6% (inactive).

Turning to `COc1ccc(NC(=O)CN2CCN(S(=O)(=O)c3ccc(C(C)C)cc3)CC2)cc1OC`, the cytotoxicity was -1.5% (inactive).

On to `CNc1nc(C)c(C(=O)OCc2ccccc2)s1`, for which the cytotoxicity is -0.8% (inactive).

In the case of `CC(C)CCNC(=O)CN(C(=O)CCC(=O)Nc1ccccn1)c1ccc2c(c1)OCO2`, the cytotoxicity was -9.3% (inactive).

Take `CCCCC(c1nnnn1CC1CCCO1)N1CCN(c2cc(Cl)ccc2C)CC1` (configuration not stated): the cytotoxicity was 36.2% (inactive).

Regarding `CC1(N2CCCCC2)CC2(O)C(=[N+]1[O-])CCC/C2=N\O` (configuration not stated), the cytotoxicity was 15.9% (inactive).

Regarding `CCCCC(=O)Nc1cccc2c1C(=O)N(c1ccccc1)C2=O`, the cytotoxicity was -0.9% (inactive).

On to `Cc1cc(Cl)ccc1OC(C)C(=O)Nc1ccccc1N1CCOCC1` (configuration not stated), for which the cytotoxicity was -12.8% (inactive).

Regarding `Cc1cc(NC(=O)CCCS(=O)(=O)c2nc(-c3cccs3)cc(C(F)(F)F)n2)no1`, the cytotoxicity was 4.1% (inactive).
